Test results as given in PubChem BioAssay AID1209 (Sanford-Burnham Center for Chemical Genomics, 2008).
The campaign covered roughly 190,000 compounds. About 810 (0.43%) were called active. Many of the other results were omitted from the sample, so actives are more common in it than they were. A number with no mark means an inactive call. Rule as the data show it: active = inhibition above about 50%; inactive = the rest.

target: Mannose-6-phosphate isomerase (Homo sapiens) (UniProt P34949); test: inhibitors of human PMI, primary screen, biochemical, fluorescence intensity, coupled assay (AID 1209); conditions: purified PMI enzyme, at 20 µM, active compounds read high;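 also: plate controls were DMSO vehicle for no effect and wells lacking substrate for full effect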
Sequence (P34949 whole entry, looked up): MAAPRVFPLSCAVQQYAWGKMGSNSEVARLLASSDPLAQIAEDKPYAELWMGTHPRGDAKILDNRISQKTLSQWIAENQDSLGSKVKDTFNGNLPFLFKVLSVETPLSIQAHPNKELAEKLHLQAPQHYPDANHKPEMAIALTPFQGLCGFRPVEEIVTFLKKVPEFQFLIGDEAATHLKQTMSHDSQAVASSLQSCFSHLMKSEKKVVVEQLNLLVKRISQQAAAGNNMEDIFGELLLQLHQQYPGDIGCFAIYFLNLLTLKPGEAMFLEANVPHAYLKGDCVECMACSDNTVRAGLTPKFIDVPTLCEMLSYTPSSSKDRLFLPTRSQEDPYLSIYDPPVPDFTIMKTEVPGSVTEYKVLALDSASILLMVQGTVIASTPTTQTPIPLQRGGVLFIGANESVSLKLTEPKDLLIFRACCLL

In order of falling inhibition:
1. Cc1ccc2cc(N)ccc2n1  45.2%
2. Cc1ccc(S(=O)(=O)N(C)C)cc1NC(=S)Nc1ccc2[nH]c(=O)[nH]c2c1  44.5%
3. CCOC(=O)c1sc(N)c(C(=O)Nc2ccccc2)c1C  44.4%
4. CN(C)S(=O)(=O)c1cccc(NC(=S)Nc2ccc3cn[nH]c3c2)c1  44.4%
5. C/C(=C\C(=O)c1cccnc1)Nc1ccc(O)cc1  42.8%
6. CCOc1cc(/C=C2/C(=O)N(c3ccccc3)N=C2C)ccc1OC(=O)c1ccco1  37.5%
7. Cc1ccc(-n2c(N)c(C(=O)N3CCOCC3)sc2=S)cc1  36.2%
8. S=C(Nc1ccc(Cl)cc1)Nc1ccc2cn[nH]c2c1  23.6%
9. COC(=O)c1nc2ccc(N3CCOCC3)cc2c(C)c1C(=O)OC  23.5%
10. Cc1ccc(-n2c(N)c(C(=O)N3CCCCC3)sc2=S)cc1  22.6%
11. O=c1cc(O)nc(SCc2ccccc2)[nH]1  17.4%
12. COc1ccc(NC(=O)Nc2ccccc2SC)c(OC)c1  16.5%
13. CCCCCCSc1nnc(-c2cnn(-c3ccccc3)c2-n2cccc2)n1C  16.4%
14. NNC(=O)COc1ccc(F)cc1  15.9%
15. CCN1/C(=C/c2ccc3ccccc3[n+]2CC)C=Cc2ccccc21  15.5%
16. COc1ccc(N=c2oc3cc(O)ccc3cc2C(=O)Nc2ccccn2)cc1OC  14.8%
17. S=C(Nc1ccc2cn[nH]c2c1)Nc1ccccc1Cl  14.1%
18. CN(CC(=O)NC(=O)NCc1ccccc1)Cc1ccc(Cl)c(Cl)c1  14%
19. S=C(Nc1ccccc1)N1CCN(C(=S)c2ccccc2)CC1  13.6%
20. CCOc1cc(/C=C2/C(=O)N(c3ccccc3)N=C2C)ccc1OC(=O)c1cccs1  13.1%
21. Cc1cccc(NC(=O)C(=O)NCCc2c[nH]c3ccccc23)c1C  12.5%
22. C[n+]1ccc(/C=C/c2ccccc2O)c2ccccc21  12.3%
23. Cc1cccc2sc(N(CCCN(C)C)C(=O)c3cc4ccccc4oc3=O)nc12  11.8%
24. CCOC(=O)c1c(N)sc(C(=O)Nc2ccccc2F)c1C  11.6%
25. O=C(NCc1ccc2c(c1)OCO2)c1ccc(N2CCCCCC2)c([N+](=O)[O-])c1  10.1%
26. O=C(COC(=O)/C=C/c1ccc(S(=O)(=O)N2CCOCC2)cc1)NCc1ccc(F)cc1  9.2%
27. Cc1c(C(=O)N2CCCCC2)sc(N)c1C#N  8.9%
28. CCOC(=O)N1CCC(n2c(SCC(=O)NCCC3=CCCCC3)nc3ccccc3c2=O)CC1  8.6%
29. CCn1c(N)c(C(=O)N2CCOCC2)sc1=S  8.6%
30. CC[n+]1ccc(/C=C2\Sc3ccccc3N2CCCS(=O)(=O)[O-])c2ccccc21  8.2%
31. O=C(NCC(O)c1ccc([N+](=O)[O-])cc1)c1cccc(S(=O)(=O)N2CCCC2)c1 (stereo not drawn)  7.8%
32. COc1ccc(CN2C(=O)NC3(CCOc4ccccc43)C2=O)cc1F (stereo not drawn)  7.7%
33. CCNc1nc(OC)nc(SCC(=O)Nc2ccccc2)n1  7.3%
34. COC(=O)c1ccccc1NC(=S)N1CCN(c2ccccn2)CC1  7.2%
35. CCOC(=O)c1sc(N)c(C(=O)OC)c1C  7%
36. COC(=O)C1CCN(C(=O)c2ccc(SC)cc2OC)CC1  6.4%
37. CCn1c2ccccc2c2nc3cc(C(=O)O)ccc3nc21  6.3%
38. Cc1cc(C(=O)Nc2ccc(N3CCOCC3)cc2)c2ccccc2n1  6.1%
39. CCCOc1ccc(CNC(=S)NCc2ccc(OC(C)C)cc2)cc1  6.1%
40. CC(C)c1nc(SCC(=O)c2ccccc2)c2c(=O)n(C)c(=O)n(C)c2n1  5.8%
41. CCOC(=O)c1c(N)sc2c1CCCC2  5.6%
42. CCn1nc(CC(=O)Nc2nnc(CC(=O)N3CCOCC3)s2)c2ccccc2c1=O  5.5%
43. CCn1nc(CC(=O)Nc2nnc(CC(=O)N3CCCCC3)s2)c2ccccc2c1=O  4.6%
44. CCn1c2ccccc2c2nc3ccccc3nc21  4.5%
45. Cc1ccc(Nc2c([N+](=O)[O-])c(=O)n(C)c3ccccc23)cc1  3.9%
46. CC(C)CC(=O)N1CCN(Cc2ccc3c(c2)OCO3)CC1  3.6%
47. CCOC(=O)N1CCN(C(=O)Cn2ccc3c(OC)cccc3c2=O)CC1  3.2%
48. CN1CCN(C(=O)c2sc(=S)n(-c3ccccc3)c2N)CC1  2.8%
49. Cc1ccc(NCc2ccccc2O)c(C)c1  2.8%
50. CCc1c(O)cc2n(c1=O)-c1ccc(Cl)cc1C2(C)C  2.7%
51. Cc1cccc(Nc2c([N+](=O)[O-])c(=O)n(C)c3ccccc23)c1  2.7%
52. Cc1ccc(-n2c(N)c(C(=O)N3CCN(C)CC3)sc2=S)cc1  2.7%
53. NC1=NC2CS(=O)(=O)CC2S1 (stereo not drawn)  2.4%
54. CCCOC(=O)c1c(N)sc(C(=O)OCC)c1C  2.1%
55. O=C(NCc1ccncc1)c1cncc(Br)c1  2%
56. Cn1cc2cc(NC(N)=S)ccc2n1  1.7%
57. O=C(c1ccc([N+](=O)[O-])cc1)N1CCN(C(=O)c2ccco2)CC1  1.1%
58. COc1ccc(/C=C(\C#N)C(=O)OCC(=O)NCc2ccccc2)cc1  0.9%
59. Cc1nn(C)c(C)c1C1C(C#N)=C(N)OC2=C1C(=O)CC(C)(C)C2 (stereo not drawn)  -1.4%
60. CC(C)NC(=O)C1CCN(Cc2cnn(-c3ccccc3)c2-n2cccc2)CC1  -1.9%
61. COc1ccc(CC(=O)OCC(=O)Nc2cccnc2Cl)cc1OC  -1.9%
62. CCCn1c(SCC(=O)Nc2cc(S(=O)(=O)N3CCOCC3)ccc2OC)n[nH]c1=O  -2%
63. Cc1ccc(-c2nnc(SCC(=O)N/N=C/c3ccccc3C(=O)O)n2-c2ccccc2)cc1  -2.4%
64. CC(C)OC(=O)c1cccc(C(=O)Oc2ccccc2)n1  -3.1%
65. CCOc1cc(-c2nc(C)c(C(C)=O)n2O)ccc1OCC(=O)Nc1ccc(F)cc1  -3.7%
66. NC1=NC(=O)/C(=C\c2ccc(O)c([N+](=O)[O-])c2)S1  -3.7%
67. CC(=O)CC(C)=NCCN=C(C)CC(C)=O  -3.7%
68. Cc1[nH]n(-c2ccccc2)c(=O)c1C=Nc1ccc(S(=O)(=O)N(C)C)cc1  -3.8%
69. Cc1[nH]n(-c2ccccc2)c(=S)c1C=NCCCN=Cc1c(C)[nH]n(-c2ccccc2)c1=S  -3.9%
70. CCC(=O)Nc1cccc(-n2nnnc2SCC(=O)N2CCCCC2)c1  -4.2%
71. CCOC(=O)c1ccccc1N/C=C1\CCCCC1=O  -4.9%
72. COc1ccc(/C=C(\C#N)C(=O)OCC(=O)NC(=O)NCCC(C)C)cc1  -4.9%
73. CCOC(=O)c1c(N)sc(C(=O)N(C)C)c1C  -5%
74. CCOC(=O)c1c(N)sc(C(N)=O)c1C  -5.6%
75. COc1ccnc(Oc2ccc(Cl)cc2)c1C#N  -5.9%
76. CCOC(=O)c1c(N)sc(C(=O)OC)c1C  -6.6%
77. CC(=O)Nc1ccc(N/C(C)=C/C(=O)c2cccnc2)cc1  -7.3%
78. Cc1ccc(NC(=O)NC(=O)N(C(C)C)S(C)(=O)=O)nc1  -7.9%
79. O=C(NCc1ccccn1)c1ccc(N2CCCC2)c([N+](=O)[O-])c1  -10.4%
80. CC(C)[C@H](NC(=O)c1ccccc1)C(=O)OCC(=O)N1CCN(C(=O)c2ccco2)CC1  -11.4%
81. CCOC(=O)N1CCN(C(=O)C2CCN(S(=O)(=O)N(CC)CC)CC2)CC1  -12%

In the case of `CCn1nc(CC(=O)Nc2nnc(CC(=O)N3CCCC3)s2)c2ccccc2c1=O`, the inhibition is reported as 50.5% (active).
In the case of `CCOC(=O)c1c(N)sc(N)c1C(=O)OCC`, the inhibition is reported as 60.1% (active).
With `CCOC(=O)c1sc(N)c(C(N)=O)c1C` the inhibition was 64.3% (active).
In the case of `CCOC(=O)c1sc(N)c(C(=O)Nc2ccccc2OC)c1C`, the inhibition is reported as 60.2% (active).
For `CCOC(=O)c1c(N)sc(C(=O)OCCOC)c1C`, the inhibition was 51% (active).
With `Cc1c(C(=O)O)c(C(=O)O)nc2ccc(N3CCOCC3)cc12` the inhibition was 56.4% (active).
In the case of `C/C(=C\C(=O)c1cccnc1)Nc1ccc(C(=O)O)cc1`, the inhibition is reported as 81% (active).
`Cn1cc2ccc(N)cc2n1` was tested, and the inhibition was 72.9% (active).
With `Cc1cccc(Oc2c([N+](=O)[O-])c(=O)n(C)c3ccccc23)c1` the inhibition was 76% (active).
`CCOc1cc(/C=C2\C(=O)N(c3ccc(C(N)=O)cc3)N=C2C)ccc1OC(=O)c1cccs1` was tested, and the inhibition was 59.8% (active).
In the case of `N#Cc1ccccc1-n1c(N)c(C(=O)N2CCCC2)sc1=S`, the inhibition is reported as 71% (active).
For `Nc1c(C(=O)N2CCCCC2)sc(=S)n1-c1ccccc1`, the inhibition was 57.7% (active).
For `Nc1c(C(=O)N2CCOCC2)sc(=S)n1-c1ccccc1`, the inhibition was 53.3% (active).
In the case of `CCn1c2ccccc2c2nc3cc(S(=O)(=O)N4CCOCC4)ccc3nc21`, the inhibition is reported as 70.3% (active).
`Cc1[nH]n(-c2ccccc2)c(=S)c1C=Nc1ccc([N+](=O)[O-])cc1` was tested, and the inhibition was 69.1% (active).
In the case of `CN1/C(=C/c2cc[n+](C)c3ccccc23)C=Cc2ccccc21`, the inhibition is reported as 70.7% (active).
In the case of `CN1C=C/C(=C\c2cc[n+](C)c3ccccc23)c2ccccc21`, the inhibition is reported as 59.2% (active).
For `COC(=O)c1ccccc1N/C=C1\CCc2c(c(C)nn2-c2ccccn2)C1=O`, the inhibition was 85.2% (active).
`COc1ccc(/C=C(\C#N)C(=O)OCCNC(=O)c2ccncc2)cc1` was tested, and the inhibition was 67.7% (active).
For `O=C(NCc1ccncc1)c1ccc(N2CCCC2)c([N+](=O)[O-])c1`, the inhibition was 72.1% (active).
`S=C(Nc1ccc2cn[nH]c2c1)Nc1ccc(Cl)cc1Cl` was tested, and the inhibition was 55.6% (active).
With `Cc1ccc(S(=O)(=O)N(C)C)cc1NC(=S)Nc1ccc2cn[nH]c2c1` the inhibition was 55.4% (active).
